Test results published in publication PMC7819943, “Rice protein-binding microarrays: a tool to detect cis-acting elements near promoter regions in rice”.
In all, about 35,000 sequences were measured (“fluorescence intensity (a.u.)”: median about 10,000, highest 2% from about 52,000 on). The full list was thinned out, with the highest values kept by preference.

Target: T1, OsWOX13 (Oryza sativa, UniProt Q5QMM3 1-267)
T1 sequence: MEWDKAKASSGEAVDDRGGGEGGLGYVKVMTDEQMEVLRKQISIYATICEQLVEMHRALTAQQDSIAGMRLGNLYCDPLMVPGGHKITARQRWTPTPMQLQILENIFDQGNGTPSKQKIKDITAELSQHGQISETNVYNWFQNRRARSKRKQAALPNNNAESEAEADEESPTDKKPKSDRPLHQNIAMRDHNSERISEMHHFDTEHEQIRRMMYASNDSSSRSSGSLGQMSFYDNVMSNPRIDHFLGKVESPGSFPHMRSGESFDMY
Assay: protein-binding microarray (RPBM); PBS, 2% BSA, 51.3 ng/ul salmon testes DNA, 50 uM zinc acetate, 200 nM TF, 25 C, 1 h; high values mean tight binding
Settings: protein: recombinant; tags: N-terminal polyhistidine and DsRed monomer fusion (pET32a); label: CyDye5-dUTP incorporated in the synthesized complementary strand; 3' TTTTT single-stranded linker to array surface; dsDNA, one strand shown
In short: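 Ni–NTA purification followed expression in E. coli BL21-CodonPlus of transcription factors fused N-terminally to a polyhistidine tag and DsRed. At 200 nM in PBS with 2% BSA, salmon testes DNA and 50 µM zinc acetate, the protein was incubated for 1 h at 25 °C with a custom Agilent array that had been primer-extended with Cy5-dUTP and blocked with 2% BSA. After washing, the array was read on an Axon 4000B scanner. The binding signal is per-feature fluorescence intensity in arbitrary units.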

Sequence	binding signal
CCTAATTGACAAATGATTTCACCACGTCCCTTTCCATTTTCGGAGTCACCTAGTGCAG	34200 fluorescence intensity (a.u.)
AGCTCTATAATTTTACAATTTAAAATTATATTATATAAAGCGGAGTCACCTAGTGCAG	20400 fluorescence intensity (a.u.)
TCTTGACACCGGCCGGATTGATCTATCATCCATCCATCGACGGAGTCACCTAGTGCAG	12300 fluorescence intensity (a.u.)
CATGATTAGCCATAAGTGCTACAGTAACCCACATGTGCTACGGAGTCACCTAGTGCAG	34300 fluorescence intensity (a.u.)
ATAATTAGTACCTTATAATAAGTAGCACAATCTTCGTGTTCGGAGTCACCTAGTGCAG	7900 fluorescence intensity (a.u.)
GTTAACGACCAAAATTGGTAGCATCGACACCTCCCTGGGCCGGAGTCACCTAGTGCAG	4240 fluorescence intensity (a.u.)
TCAAACAAACCAATCAATCAATCAATCAGGGGATTCTTACCGGAGTCACCTAGTGCAG	42300 fluorescence intensity (a.u.)
CAACGGTTAGATTAGATTGGTACTTCATGGTACATCGTGGCGGAGTCACCTAGTGCAG	43200 fluorescence intensity (a.u.)
AATTCTAATTGGGGAGCATTTAAAGGCTGGGTTTTAGTGGCGGAGTCACCTAGTGCAG	20100 fluorescence intensity (a.u.)
ATGACAGCAATTCCGATATCTAATAAGATTGAAAATATTGCGGAGTCACCTAGTGCAG	14800 fluorescence intensity (a.u.)
AATTGAGACTTCGGTAAAACTTAAGGGACTAAATTAACTACGGAGTCACCTAGTGCAG	52700 fluorescence intensity (a.u.)
AAAGTTAATCAAATTGACTAATTAGTGCTAGATATGTCCTCGGAGTCACCTAGTGCAG	60600 fluorescence intensity (a.u.)
AAGAAAATTTAAAACAATTGATTACATACTAAATTAATATCGGAGTCACCTAGTGCAG	9840 fluorescence intensity (a.u.)
ATATAATAGCTAATCAAACACTAGTCCGAAGACGTAGTATCGGAGTCACCTAGTGCAG	21700 fluorescence intensity (a.u.)
TTAAAATTAAACTTTTGCAGTCTTTCTAATTTGCCTCCTCCGGAGTCACCTAGTGCAG	5220 fluorescence intensity (a.u.)
ACCAATTATAAACACAAGTTAATGGGCAAATGACATGGAACGGAGTCACCTAGTGCAG	11500 fluorescence intensity (a.u.)
TATTGATATGATTTAAATTGTCCTTGGTCTTGGTGTATAACGGAGTCACCTAGTGCAG	40700 fluorescence intensity (a.u.)
TCGATTGACTGGACGAGGAATAGTAACCCTGCACATTGTGCGGAGTCACCTAGTGCAG	44100 fluorescence intensity (a.u.)
GTGTTGTGATTCAATTAATTTGGCAGACACCAATTTGCTGCGGAGTCACCTAGTGCAG	23200 fluorescence intensity (a.u.)
GTGATTGGGCTATTTGTAATGTTCAGATGGTGAACTGTGCCGGAGTCACCTAGTGCAG	27600 fluorescence intensity (a.u.)
AAGTTGATTACTTAAACTGATTGACAGGGAGGCGGTTGAACGGAGTCACCTAGTGCAG	56600 fluorescence intensity (a.u.)
TTAATCACTGGTAATTATAGATTTATAGGTGATTAATCACCGGAGTCACCTAGTGCAG	17900 fluorescence intensity (a.u.)
GATAGATAGATAGATAGATAGATAGATAGATACTAGTACACGGAGTCACCTAGTGCAG	37000 fluorescence intensity (a.u.)
ATATAATGGGCACTATGATTTGCTCTAAATATTGGTCATTCGGAGTCACCTAGTGCAG	28800 fluorescence intensity (a.u.)

Sequence	binding signal
TTGAAATTGGAGATGATGTGACTGAAAAGTTGTGTGTGTACGGAGTCACCTAGTGCAG	21000 fluorescence intensity (a.u.)
AATGCAGGAACAGCATAAGCTTTGCGTATATTTGTATTAACGGAGTCACCTAGTGCAG	65500 fluorescence intensity (a.u.)
TTCTAATTAATCACGCGTTAATGGACCGCTCCGTTTTCCGCGGAGTCACCTAGTGCAG	42300 fluorescence intensity (a.u.)
TGCTAATTGGGGATTTTCACATTCATGCTGTGTTAGCAGGCGGAGTCACCTAGTGCAG	54700 fluorescence intensity (a.u.)
ATCTGGCAATAATTTACAATTAATTGATACCTTATTGCCTCGGAGTCACCTAGTGCAG	54800 fluorescence intensity (a.u.)
TCATATGATTAGGATATATCACATCTCATTATATTATATGCGGAGTCACCTAGTGCAG	17800 fluorescence intensity (a.u.)
AAGATAGATAGATAGATAGATAGATAGATCGATCGATCATCGGAGTCACCTAGTGCAG	14900 fluorescence intensity (a.u.)
GACTAAATTTTAATCCCTATCACATCGGATATTTGACACTCGGAGTCACCTAGTGCAG	7230 fluorescence intensity (a.u.)
TATCTCTAATTTAGTTAATTTAACTTGTTGATCGATCGCTCGGAGTCACCTAGTGCAG	21700 fluorescence intensity (a.u.)
TGTAAATATATTATGATTGTAGTATAACTTATATAGTATTCGGAGTCACCTAGTGCAG	10900 fluorescence intensity (a.u.)
ACTAGTTAATCACGATTGATGGAAGCGGTTGATTGAATGACGGAGTCACCTAGTGCAG	51400 fluorescence intensity (a.u.)
ATAACATTATCATTATAGACATTGATATATGAGATAATAGCGGAGTCACCTAGTGCAG	6010 fluorescence intensity (a.u.)
ACTAATTGACTACTCCCTGAATTTAAAGTTGATGGTCAGTCGGAGTCACCTAGTGCAG	61100 fluorescence intensity (a.u.)
TGAAAGAAGAGATGATTGGGAAACACCATTAATAGGGTGGCGGAGTCACCTAGTGCAG	10500 fluorescence intensity (a.u.)
CTTTACAATTAATACATGTTCCACTTGTCTCTCTCACAGACGGAGTCACCTAGTGCAG	4970 fluorescence intensity (a.u.)
TTGATTTGAAAGGTACTACCTCTGTTTCAGGTTAGAAAGTCGGAGTCACCTAGTGCAG	3380 fluorescence intensity (a.u.)
TCTGAGATTTATTGATTAGATTATAACGTAATCGTTGTTACGGAGTCACCTAGTGCAG	29300 fluorescence intensity (a.u.)
TGGCTCTGATCCATCAATTAGGATTTGCCAGTGCCTCTCCCGGAGTCACCTAGTGCAG	5390 fluorescence intensity (a.u.)
GTGGATATCAATCTGTATATACTAGATCCCCACCCACCATCGGAGTCACCTAGTGCAG	6630 fluorescence intensity (a.u.)
AAAACAGTTTGATTAGCTTTCTGTCGAATCTGTCATGCATCGGAGTCACCTAGTGCAG	16500 fluorescence intensity (a.u.)
ATTGATAATTAGTTCACCGAAGTAGTAGGGCGCGACACGCCGGAGTCACCTAGTGCAG	15900 fluorescence intensity (a.u.)
TTTGATAAAATCATAGATGTAGATTTTAATGTGATCTGAGCGGAGTCACCTAGTGCAG	6270 fluorescence intensity (a.u.)
ATGTAATTTCACCATAACTATATATTATAATAAGATAAGTCGGAGTCACCTAGTGCAG	8720 fluorescence intensity (a.u.)
